Many of the other results were omitted from the sample, so hits are more common in it than they were.
Pf Dd2 inh: qHTS Primary assay for Inhibitors of Plasmodium falciparum Dd2 growth in vitro | AID 1347417, 2020 | actives 4.3% (n = 120,000) | P. falciparum Dd2 growth, SYBR Green, 72 h | Potency, µM (series often up to 28.9 µM), inactives show at the top dose activity, negative = inhibition, hits mostly inhibitors; active means well fitted inhibition curve with a large enough effect;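 further: plate controls were DMSO vehicle for no effect and reference drug for full effect; nearly all actives have a fitted effect of over 65% in size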
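Readout: SYBR Green fluorescence, 485 nm excitation, 535 nm emission, after ~16 h lysis at 37C. Before that, Dd2-infected red cells (2.5% hematocrit) grew 72 h with compound, 29 uM top final concentration.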
An asterisk follows results filed as active; i = inactive; [ ] = dose if it differs, or a comment. Potency means the concentration at half of the fitted maximal effect.

SMILES | Pf Dd2 inh
O=C(NCC1Cn2cccc2CN1Cc1ccccc1)c1ccncc1 (centres undefined) | -28%
CCNc1cc(N2CCN(C3CCCCC3)CC2)c2noc3c2c1C(=O)c1ccccc1-3 | 5µM*
COc1ccc(C(=O)N2CCC3(CC2)CC(c2nc(C)no2)N(C)C3)cn1 (centres undefined) | 0%
CCOc1ccc(CCNC(=O)CCc2c(C)nc3c(c(C)nn3-c3ccccc3)c2C)cc1OCC | 7.9µM*
COCCNC(=O)[C@H]1C[C@H](Oc2ccccc2)CN1Cc1sccc1C | i
O=S(=O)(c1ccccc1C(F)(F)F)N1CC(c2nc(-c3ccncc3)no2)C1 | i
N#Cc1ccc(S(=O)(=O)N[C@H]2[C@H](O)[C@H](O)C[C@@H]2c2ccccc2)cc1 | 0%[44.1 µM]
CN1c2cccnc2CN(Cc2ccccc2Cl)CC[C@H]1CO | i
Cn1cc(CN[C@H]2[C@H](O)[C@H](O)C[C@@H]2c2cccnc2)c2ccccc21 | i
O=C(NCc1nnc2n1C(C(=O)NCCc1ccc(Cl)cc1)CC2)c1cccnc1 (centres undefined) | 4%
O=C(c1ccccc1OCC1CCCN(CCCc2ccccc2)C1)N1CCCC1 (centres undefined) | i
CC(CN)(c1ccccn1)N1CCOCC1 (centres undefined) | 3%[44.1 µM]
COc1ccc(OCc2nc(C)c(CCO)c(=O)n2CC(=O)Nc2cccc(OC)c2)cc1 | -22%
COCCn1nc2n(c1=O)CCN(C(=O)COc1ccc(F)cc1)CC2 | 58%
CCCCCC(=O)Nc1nc2c(s1)C[C@@H]1[C@](C)(CO)[C@H](O)CC[C@@]1(C)[C@@H]2CC(=O)NC1CCCC1 | 11µM*
CN1CCC(C(=O)N2Cc3ccccc3CC3(CCCN(CC4CCNC4)C3)C2)CC1 (centres undefined) | 8%
Cc1nc2c(C(=O)N3CCC(=O)N(CC4CC4)C(C(C)C)C3)cccc2[nH]1 (centres undefined) | -9%
CC(=O)N1CCC(C2CCN(C(=O)C3CC=CCC3)C2)CC1 (centres undefined) | 8%
Cn1cccc1CN1CCCC(c2nn(-c3ccccc3)c(=O)[nH]2)C1 (centres undefined) | i
O=C(Nc1cccc(Cl)c1F)N1CCC(OC2CCN(Cc3ccccc3)CC2)CC1 | 6.3µM*
Cc1ccc(NC(=O)N2CCC3(CC2)C(=O)N(CC(=O)N2CCCC2)CN3c2ccccc2)cc1 | 7.1µM*
COc1ccccc1C(=O)NC[C@H]1Cn2c(-c3ccc4c(c3)OCCO4)cnc2CO1 | -1%[44.1 µM]
O=C1CCN(C(=O)[C@@H](Cc2ccccc2)NC(=O)C2CCCCC2)CCOCCN1 | 15%
COc1ccc(NC(=O)c2c(OC)cc(=O)n3c2CCCC3)cc1OC | i
COc1cccc(S(=O)(=O)N2CCC(c3noc(-c4cccnc4)n3)C2)c1 (centres undefined) | 30%[5.79 µM]
SMILES | Pf Dd2 inh
COc1cccc(Nc2cnc3ccc(N4CCOCC4)nn23)c1 | i
CCOc1ccccc1C(=O)N[C@@H]1CN(Cc2ccncc2)C[C@H]1CN(C)C | 5µM*
CCOc1ccc(CN2C(=O)c3ccccc3Sc3ccc(C(=O)NC)cc32)cc1 | -14%
O=C(CN1CCCC(c2ccccc2)(c2ccccc2)C1)N1CCOCC1 | -14%
CC(C)CNC(=O)N1CCCCCC1CN1CCOCC1 (centres undefined) | -14%
Cc1cc(C)cc(C(=O)NCCn2ccn3nc(-c4ccc(F)cc4)cc3c2=O)c1 | i
COc1ccccc1-c1nnc([C@H]2CCN(C(C)=O)C2)o1 | -18%[44.1 µM]
Cc1nc(C(=O)N2CCCC(Cn3cc(-c4ccsc4)nn3)C2)cs1 (centres undefined) | -16%
CN(C(=O)C1CCN(c2ncnc3c2nc2n3CCCCC2)CC1)c1ccccc1F | -20%
COCCNc1ncnc2c1CN(c1ccc(Cl)cc1)C(=O)CN2C | 1%
Cc1nc2cccnc2n1CC1CCCN(S(=O)(=O)c2ccc(CC(C)C)cc2)C1 (centres undefined) | 6.3µM*
CCOC(=O)c1ccc(NC(=O)c2cnn(-c3ccc(C)cc3C)c2C2CCN(C(=O)OC(C)(C)C)CC2)cc1 | 13µM*
CN1CCCCCCN(Cc2cccnc2)[C@H]2CCC[C@H]2C1=O | -23%
Cc1cccc(-n2c(SCC(=O)Nc3ccccc3Cl)nc3n[nH]c(C)c3c2=N)c1 | i
Cc1ccc(N2CCC(NC(=O)c3ccccc3F)C2=O)cc1 (centres undefined) | 4%
O=C(c1ccc(N2CC3CC(C2)[C@H]2CCCC(=O)N2C3)nc1)N1CCOCC1 (some centres undefined) | i
CCCCN(CC)CCCNC(=O)Cn1ncc2c3ccccc3n(C)c2c1=O | i
CCC(=O)N1CCC(OC2CCN(C(=O)CC3CCCCC3)CC2)CC1 | -16%
C=CCCC(CN1CCCC1)Oc1ccc(C(=O)N2CCOCC2)cn1 (centres undefined) | 6.3µM*
COc1ccc(C(=O)N2CCN(Cc3cn(-c4ccccc4)nn3)CC2)cc1 | i
COC(=O)[C@H](Cc1ccc(OC)cc1)NC(=O)[C@@H]1CN(C(=O)c2cccc(F)c2)CCN1C(=O)C1CCNCC1 | 25%
CC(CNCc1cccnc1N1CCOCC1)Cc1ccc2c(c1)OCO2 (centres undefined) | -18%
CCn1c(CN2CCC(C)CC2)nc2cc(NC(=O)c3cccc([N+](=O)[O-])c3)ccc21 | 6.3µM*
CC(C)Cc1nc2nccc(-c3ccc4c(c3)OCCCO4)n2n1 | -16%
COC[C@]1(O)CCN(C(=O)c2csc(C)c2)CC1(C)C | 6%
SMILES | Pf Dd2 inh
Cc1ccc(NC(=O)Cn2c(=O)oc3cc(S(=O)(=O)N4CCCCC4)ccc32)c(C)c1 | -4%
Cc1ccccc1-c1noc(-c2ccc(NCC3CCCO3)c([N+](=O)[O-])c2)n1 (centres undefined) | 8%
COCC1CN(C)CC12CCN(C(=O)c1cncc(C)c1)CC2 (centres undefined) | -3%
CCOC(=O)C1(Cc2ccc(OC)cc2)CCN(C(=O)C(C)Oc2ccccc2)CC1 (centres undefined) | -10%
CCOc1ccccc1NC(=O)Cn1c(N2CCC(C)CC2)nc(C)cc1=O | 11µM*
COc1ccc(Nc2ncc3c(n2)CCN(Cc2ccc(Br)s2)C3)c(OC)c1 | 10µM*
O=C(NCC12CCCC=C1N(CC1CC1)C(=O)CC2)c1ccncc1 (centres undefined) | -13%
O=C(c1c(F)cccc1F)N1CCCC2(C1)NC(=O)N(Cc1ccc(Cl)cc1)C2=O (centres undefined) | 1%
COc1cccc(N2CCN(C(=O)c3cccn3-c3nnc(N4CCCCC4)s3)CC2)c1 | i
COC(=O)N(C)C1CCc2ccccc21 (centres undefined) | -12%[44.1 µM]
O=C(Nc1ccc2ncnc(N3CCCCC3)c2c1)c1ccccc1 | i
Cc1cccc(-n2ncc3c2CCCC3NC(=O)CCC(F)(F)F)c1C (centres undefined) | 3%
Cc1cc(C)c(C(=O)NCC(N)=O)c(=O)[nH]1 | -11%
Cc1cccc(CNC(=O)Cn2c(-c3cccs3)cc3ccccc32)c1 | 11µM*
O=C(c1ccc(Cl)cc1Cl)N1CCC(c2nnc3n2C(C(=O)N2CCOCC2)CC3)CC1 (centres undefined) | 21%

Screening data (PubChem BioAssay)
